# The full list was thinned out, with the strongest signals kept by preference.
# Legend:
# Assay in all cases: glycan array binding signal (z-score within array); higher = stronger binding
# Conditions in all cases: glycan notation: IUPAC condensed, linker removed
# [1] = target: Fuc(a1-2)Gal(b1-3)GalNAc(a1-3)[Fuc(a1-2)]Gal(b1-4)GlcNAc
# Outline: (§1)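 Glycan array data were curated from 3228 arrays in the Consortium for Functional Glycomics database and kept only where the protein sequence was available. Glycan names were converted to IUPAC-condensed notation, and columns mapping to the same glycan were averaged. The binding signal is a within-array Z-score, averaged across arrays of the same protein sequence at different concentrations or buffers and across linkers. Negative Z-scores can be read as non-binding.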
# [2] = target: Fuc(a1-2)Gal(b1-3)GlcNAc(b1-3)[Fuc(a1-2)Gal(b1-3)GlcNAc(b1-6)]GalNAc
# Outline: as §1
# [3] = target: Fuc(a1-2)Gal(b1-4)[Fuc(a1-3)]GlcNAc(b1-3)Gal(b1-4)[Fuc(a1-3)]GlcNAc(b1-3)Gal(b1-4)[Fuc(a1-3)]GlcNAc
# Outline: as §1
# [4] = target: Fuc(a1-2)Gal(b1-4)[Fuc(a1-3)]GlcNAc(b1-3)[Neu5Ac(a2-6)Gal(b1-4)GlcNAc(b1-6)]Gal(b1-4)Glc
# Outline: as §1
# Fuc(a1-2)Gal6S(b1-4)Glc = target: Fuc(a1-2)Gal6S(b1-4)Glc
# Outline: as §1
# [5] = target: Fuc(a1-2)[Gal(a1-3)]Gal(b1-3)GalNAc
# Outline: as §1
# [6] = target: Fuc(a1-2)[Gal(a1-3)]Gal(b1-3)GlcNAc(b1-2)Man(a1-3)[Fuc(a1-2)[Gal(a1-3)]Gal(b1-3)GlcNAc(b1-2)Man(a1-6)]Man(b1-4)GlcNAc(b1-4)GlcNAc
# Outline: as §1
# [7] = target: Fuc(a1-2)[Gal(a1-3)]Gal(b1-4)GlcNAc(b1-3)[Fuc(a1-2)[Gal(a1-3)]Gal(b1-4)GlcNAc(b1-6)]GalNAc
# Outline: as §1
# [8] = target: Fuc(a1-2)[Gal(a1-3)]Gal(b1-4)[Fuc(a1-3)]GlcNAc(b1-3)GalNAc
# Outline: as §1
# [9] = target: Fuc(a1-2)[GalNAc(a1-3)]Gal(b1-3)GlcNAc
# Outline: as §1
# [10] = target: Fuc(a1-3)[Gal(b1-4)]GlcNAc(b1-2)Man
# Outline: as §1
# [11] = target: Fuc(a1-3)[Gal(b1-4)]GlcNAc(b1-6)GalNAc
# Outline: as §1
# [12] = target: Fuc(a1-3)[GalNAc(b1-4)]GlcNAc
# Outline: as §1
# [13] = target: Gal(a1-3)Gal(b1-4)GlcNAc(b1-3)GalNAc
# Outline: as §1
# [14] = target: Gal(a1-3)[Gal(a1-4)]Gal(b1-4)GlcNAc
# Outline: as §1
# [15] = target: Gal(b1-3)GalNAc(a1-3)[Fuc(a1-2)]Gal(b1-4)GlcNAc
# Outline: as §1
# [16] = target: Gal(b1-3)GlcNAc(b1-2)[Gal(b1-3)GlcNAc(b1-6)]Man(a1-6)[Gal(b1-3)GlcNAc(b1-2)Man(a1-3)]Man(b1-4)GlcNAc(b1-4)GlcNAc
# Outline: as §1
# [17] = target: Gal(b1-3)GlcNAc(b1-6)GalNAc
# Outline: as §1
# [18] = target: Gal(b1-3)[Fuc(a1-4)]GlcNAc(b1-6)GalNAc
# Outline: as §1
# [19] = target: Gal(b1-4)GalNAc(a1-3)[Fuc(a1-2)]Gal(b1-4)GlcNAc
# Outline: as §1
# [20] = target: Gal(b1-4)GlcNAc(b1-2)Man(a1-6)Man(b1-4)GlcNAc(b1-4)GlcNAc
# Outline: as §1
# [21] = target: Gal(b1-4)GlcNAc(b1-3)Gal(b1-4)GlcNAc(b1-2)Man(a1-3)[Gal(b1-4)GlcNAc(b1-3)Gal(b1-4)GlcNAc(b1-2)Man(a1-6)]Man(b1-4)GlcNAc(b1-4)GlcNAc
# Outline: as §1
# [22] = target: Gal(b1-4)GlcNAc(b1-3)Gal(b1-4)GlcNAc(b1-2)[Gal(b1-4)GlcNAc(b1-3)Gal(b1-4)GlcNAc(b1-6)]Man(a1-6)[Gal(b1-4)GlcNAc(b1-3)Gal(b1-4)GlcNAc(b1-2)Man(a1-3)]Man(b1-4)GlcNAc(b1-4)GlcNAc
# Outline: as §1
# [23] = target: Gal(b1-4)GlcNAc(b1-3)Gal(b1-4)GlcNAc(b1-2)[Gal(b1-4)GlcNAc(b1-3)Gal(b1-4)GlcNAc(b1-6)]Man(a1-6)[Gal(b1-4)GlcNAc(b1-3)Gal(b1-4)GlcNAc(b1-2)Man(a1-3)]Man(b1-4)GlcNAc(b1-4)[Fuc(a1-6)]GlcNAc
# Outline: as §1
# [24] = target: Gal(b1-4)GlcNAc(b1-3)Gal(b1-4)GlcNAc(b1-3)Gal(b1-4)GlcNAc(b1-3)Gal(b1-4)GlcNAc(b1-2)[Gal(b1-4)GlcNAc(b1-3)Gal(b1-4)GlcNAc(b1-3)Gal(b1-4)GlcNAc(b1-3)Gal(b1-4)GlcNAc(b1-6)]Man(a1-6)[Gal(b1-4)GlcNAc(b1-3)Gal(b1-4)GlcNAc(b1-3)Gal(b1-4)GlcNAc(b1-3)Gal(b1-4)GlcNAc(b1-2)Man(a1-3)]Man(b1-4)GlcNAc(b1-4)[Fuc(a1-6)]GlcNAc
# Outline: as §1
# [25] = target: Gal(b1-4)GlcNAc(b1-3)Gal(b1-4)GlcNAc(b1-3)Gal(b1-4)GlcNAc(b1-3)Gal(b1-4)GlcNAc(b1-3)Gal(b1-4)GlcNAc(b1-2)[Gal(b1-4)GlcNAc(b1-3)Gal(b1-4)GlcNAc(b1-3)Gal(b1-4)GlcNAc(b1-3)Gal(b1-4)GlcNAc(b1-3)Gal(b1-4)GlcNAc(b1-6)]Man(a1-6)[Gal(b1-4)GlcNAc(b1-3)Gal(b1-4)GlcNAc(b1-3)Gal(b1-4)GlcNAc(b1-3)Gal(b1-4)GlcNAc(b1-3)Gal(b1-4)GlcNAc(b1-2)Man(a1-3)]Man(b1-4)GlcNAc(b1-4)[Fuc(a1-6)]GlcNAc
# Outline: as §1
# [26] = target: Gal(b1-4)GlcNAc(b1-6)Gal(b1-4)GlcNAc
# Outline: as §1
# Gal3S(b1-3)GlcNAc = target: Gal3S(b1-3)GlcNAc
# Outline: as §1
# Gal3S4S(b1-4)GlcNAc = target: Gal3S4S(b1-4)GlcNAc
# Outline: as §1
binder,measurement,setting,value
PX9961C-bth-497-22-497 (Bacteroides thetaiotaomicron) (protein) DWLDLNTTSSVETGQAIVTLDDAQIALNGIYRLASGHSYYGDNYWYYGDCRAADVQARITKGDGKRVSPYYEYNVLASDNLNIVLPWNTVYKVIRQTNNLIQKIESGSIQSSDTKELNRIKSEALVMRGLSLFNLTRLFGMPYTNDKGASLGVPIETSPSDPTHKPSRSTVAQCYEQVVSDMSNALSGLRQETSNGYINYWAAQALLSRVYLNMGEYQKAYDAATDVIKNNGGRYQLYSYEEYPNVWGQDFQSESLFELYITLSEPSGGTGGEGAPMVYANEATVDWNNLILSEDFLNLLNEDPKDVRHCLTKESVIENNTGLPAAAMHEKVYLAKFPGKTGDDPKTNNICIIRLSEVYLNAAEAGLKKGTDIEEAQGYLNDIISRRTTDTSQQVSTETFTLDRILKERRKELVGEGEVFYDYLRNGLAIERKGSWHLETLKASNAQKIEATDLRIALPIPQSEIDANPNIQQNPR,glycan array binding signal (z-score),[1],-0.6
same,glycan array binding signal (z-score),[2],0.12
same,glycan array binding signal (z-score),[3],-0.517
same,glycan array binding signal (z-score),[4],-0.648
same,glycan array binding signal (z-score),Fuc(a1-2)Gal6S(b1-4)Glc,-0.078
same,glycan array binding signal (z-score),[5],-0.3
same,glycan array binding signal (z-score),[6],1.08
same,glycan array binding signal (z-score),[7],-0.459
same,glycan array binding signal (z-score),[8],-0.284
same,glycan array binding signal (z-score),[9],-0.776
same,glycan array binding signal (z-score),[10],1.56
same,glycan array binding signal (z-score),[11],0.511
same,glycan array binding signal (z-score),[12],0.598
same,glycan array binding signal (z-score),[13],-0.646
same,glycan array binding signal (z-score),[14],2.48
same,glycan array binding signal (z-score),[15],-0.307
same,glycan array binding signal (z-score),[16],14.1
same,glycan array binding signal (z-score),[17],-0.427
same,glycan array binding signal (z-score),[18],-0.101
same,glycan array binding signal (z-score),[19],-0.203
same,glycan array binding signal (z-score),[20],-0.302
same,glycan array binding signal (z-score),[21],1.26
same,glycan array binding signal (z-score),[22],2.36
same,glycan array binding signal (z-score),[23],2.08
same,glycan array binding signal (z-score),[24],-0.171
same,glycan array binding signal (z-score),[25],7.33
same,glycan array binding signal (z-score),[26],-0.211
same,glycan array binding signal (z-score),Gal3S(b1-3)GlcNAc,-0.219
same,glycan array binding signal (z-score),Gal3S4S(b1-4)GlcNAc,0.105

# — the supplement of paper PMC8728848
